TRPV1 agonist = HTS Assay for Compounds that Act as Agonists of the Vanilloid Receptor 1; TRPV1-expressing cells, Fluo-8 calcium influx, agonist mode; Transient receptor potential cation channel subfamily V member 1 (Homo sapiens), Q8NER1; 320,000 tested, 0.19% active; activation, % at 8.33 µM; AID 540275, 2011; in the data active = activation above about 80%; inconclusive = between about 30% and that limit; also: 0% is about no effect
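Cells expressing TRPV1 were dye-loaded with Fluo-8 and read kinetically: 10 s baseline, 3 min after compound (agonist portion), then 2 min after EC20 capsaicin (allosteric enhancer portion). Calcium-bound dye fluorescence at 480/520 nm.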
TRHR enhancer = qHTS for Small Molecule Agonists and Allosteric Enhancers of Human TRH Receptor: Primary Screen for Enhancers; Thyrotropin-releasing hormone receptor (Homo sapiens), P34981; TRHR cells, fluo-8 calcium fluorescence, EC20 TRH enhancement; 360,000 tested, 0.66% active; enhancement, % at 2 µM; in the data active = enhancement above about 30%; also: 0% is about no effect
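Enhancer read-out: after compound pinning and an initial kinetic agonist-mode read, an EC20 of TRH (10 nM final) was injected and fluo-8 calcium signal (Ex 480/Em 530) followed at 1 s/cycle for 100 cycles in TRHR-expressing cells.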
TRPV1 PAM = HTS Assay for Compounds that Act as Potentiators of the Vanilloid Receptor 1; TRPV1-expressing cells, Fluo-8 calcium influx, capsaicin EC20 potentiation; potentiation, % at 8.33 µM; 320,000 tested, 0.02% active; in the data active = potentiation above about 80%; inconclusive = between about 30% and that limit; also: 0% is about no effect
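Fluo-8 calcium influx in TRPV1-expressing cells, kinetic read (ex 480/em 520 nm). Compound added and read 3 min for agonist activity, followed by capsaicin at EC20 final and 2 min further read for enhancement.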
TRPML1 blocker = qHTS for Inhibitors of the Human Mucolipin Transient Receptor Potential 1 (TRPML1). activity change, negative = inhibition, % (test concentration not listed). 390,000 tested, 0.02% active. Mucolipin-1 (Homo sapiens), Q9GZU1. TRPML1-inducible cells, Ca2+ dye fluorescence, FDSS; stronger effect = lower value; inhibition of EC80 agonist-evoked calcium signal; in the data active = activity change below about -50%; inconclusive = between about -30% and that limit;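 also: stimulus is agonist 54-4 at its EC80 concentration; % is scaled to controls: 0 for no effect and ±100 for the full control effect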
Target sequence (Q9GZU1 whole entry, looked up): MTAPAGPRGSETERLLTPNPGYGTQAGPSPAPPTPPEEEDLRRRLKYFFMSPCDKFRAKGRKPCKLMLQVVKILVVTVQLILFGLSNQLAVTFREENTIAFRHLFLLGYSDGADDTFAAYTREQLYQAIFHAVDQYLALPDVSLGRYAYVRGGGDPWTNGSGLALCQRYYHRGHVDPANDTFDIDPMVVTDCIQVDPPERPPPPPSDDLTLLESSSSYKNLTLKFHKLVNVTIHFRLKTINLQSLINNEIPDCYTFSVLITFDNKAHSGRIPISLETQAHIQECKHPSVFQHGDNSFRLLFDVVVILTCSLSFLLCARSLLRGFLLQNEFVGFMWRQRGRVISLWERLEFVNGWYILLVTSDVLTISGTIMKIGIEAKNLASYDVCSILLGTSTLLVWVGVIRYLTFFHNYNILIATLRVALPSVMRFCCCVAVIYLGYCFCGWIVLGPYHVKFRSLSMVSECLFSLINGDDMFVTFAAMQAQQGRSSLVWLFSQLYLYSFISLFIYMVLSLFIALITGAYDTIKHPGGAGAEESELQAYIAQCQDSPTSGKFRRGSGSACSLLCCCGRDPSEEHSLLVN
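Tet-induced TRPML1-DL cells loaded with Ca8 no-wash calcium dye were read kinetically on FDSS. Compound addition was followed by EC80 agonist 54-4 (4 uM final); inhibition was read over 110 s.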
TRPML1 ag = qHTS for Agonists of the Human Mucolipin Transient Receptor Potential 1 (TRPML1); Mucolipin-1 (Homo sapiens), Q9GZU1; TRPML1-expressing cells, Ca2+ dye fluorescence, FDSS; activation, % (no concentration beside the values); 410,000 tested, 0.12% active; in the data active = activation above about 50%; inconclusive = mostly about 30% to 49%; also: 0% is about no effect
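In this qHTS format, compounds were pin-transferred onto Ca8-dye-loaded TRPML1-DL cells induced with Tet overnight, and intracellular Ca2+ fluorescence was recorded kinetically for 110 s after a 10 s baseline. A subsequent 4uM final 54-4 (EC80) addition followed by a second 110 s read served as the antagonist phase.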
TRHR agonist = qHTS for Small Molecule Agonists and Allosteric Enhancers of Human TRH Receptor: Primary Screen for Agonists | TRHR cells, calcium flux fluo-8, FDSS agonist mode | Thyrotropin-releasing hormone receptor (Homo sapiens), P34981 | 360,000 tested, 0.18% active | activation, % at 2 µM; in the data active = activation above about 30%; also: 0% is about no effect
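Agonist-mode FDSS calcium read (Ex 480/Em 530, 1 s cycles) in 1536-well TRHR cells with fluo-8 dye, after 10-cycle baseline and 23 nL compound addition; TRH at EC20 (10 nM final) added afterwards for the enhancer phase.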
Active calls of the source: *; i = inactive; ? = inconclusive; . = no result given; ! = a repeat was not active. Rows were chosen to be rich in hits. Some 0.96% of all compounds tested hit in one or more screens of this group.

SMILES | TRPV1 agonist | TRHR enhancer | TRPV1 PAM | TRPML1 blocker | TRPML1 ag | TRHR agonist
CCc1cc(/C(Cc2cscn2)=N\O)c(O)cc1O | 8 | 30* | -8 | -11 | -1 | 1
C=C1C=C(C(F)F)n2ncc(C(=O)NCc3ccccc3)c2N1 | . | . | . | . | -1 | .
COC(=O)C(CC(C)C)Oc1ccc2c(C)cc(=O)oc2c1 (stereo not given) | -4 | 36* | 4 | 10 | 0 | -1
COC(=O)c1nnn(CC(=O)NC(=O)Nc2ccccc2F)c1C(=O)OC | 0 | 31*! | 0 | 43 | 0 | 1
COc1ccc(NS(=O)(=O)c2ccc(N3CCCC3)c(NC(=S)Nc3cccc(C)c3C)c2)cc1 | 8 | -9 | 12 | -1 | 0 | 0
CCc1c(C)nc(SCC(=O)CC(=O)OC(C)C)c(C#N)c1C | 17 | 0 | -4 | 2 | 51* | 0
COc1ccc(/C=C(\C)C(=O)NO)cc1 | . | . | . | . | 0 | .
COc1cccc(C(=O)NCC(=O)OCc2cc(=O)n3c(C)csc3n2)c1 | . | 34* | . | -4 | 0 | 0
CC(Sc1nnc(-c2ccccc2)n1C)C(=O)NCc1ccco1 (stereo not given) | . | . | . | . | -1 | .
COC(=O)c1ccc(CN(Cc2ccc(C(=O)OC)o2)C(C)(C)C)o1 | 10 | 37* | -18 | 2 | -2 | 0
COc1ccc(/C=N/NC(=O)CNc2n[nH]c(=O)[nH]c2=O)cc1OC | -3 | 34* | 6 | -5 | 0 | -1
COC(=O)c1ccc(/C=C/C(=O)c2ccc(OC)c(OC)c2)cc1 | -2 | 36* | -3 | -1 | -1 | 0
COc1ccc(CNC(=O)COc2cc3c(c4oc(=O)cc(C)c24)CCC(C)(C)O3)cc1OC | 81* | 10 | 5 | . | . | 2
Cc1ccc(-c2ccc(C3C(C#N)=C(N)Oc4n[nH]c(C)c43)o2)cc1 (stereo not given) | 2 | 2 | -3 | -14 | 10 | 0
COc1ccc(NC(=O)c2ccc3c(c2)N(C)CCS3)cc1 | 97* | -2 | -28 | 18 | 1 | -1
COc1cc(OC)cc(-c2c(-c3cccs3)c3cc(-c4ccc5[nH]ccc5c4)ccc3n2C)c1 | 3 | 40* | 1 | 12 | 0 | 1
COc1ccc(NC2c3ccccc3C(=O)N2Cc2ccc3c(c2)OCO3)cc1 (stereo not given) | 102* | -2 | 3 | 19 | 0 | 0
CN(C)/[N+]([O-])=N/Oc1cc(F)c([N+](=O)[O-])cc1[N+](=O)[O-] | . | . | . | 2 | 1 | .
CCN(CC)S(=O)(=O)c1ccc(N2CCCCC2)c(NC(=O)/C(C#N)=C/c2ccc(OC)cc2)c1 | 1 | 2 | 2 | 3 | 0 | 0
COc1ccc(N=Cc2c(O)c3ccccc3n2C(C)=O)cc1 | ? | -2 | -8 | 3 | 12 | 34*
CC1CCCN(c2ccc(C(=O)Nc3cccnc3)cc2[N+](=O)[O-])C1 (stereo not given) | 87* | 2 | -3 | 15 | -2 | 0
CCOC(=O)[C@H]1[C@H]2COc3ccc(OC)cc3[C@@H]2N2C(=O)c3cc(OC)c(OC)cc3NC(=O)[C@@]12C | -1 | -1 | 7 | -24 | 1 | 0
COc1cc(/C=C/C(O)=C/C(=O)/C=C/c2ccc(O)cc2)ccc1O | ? | 3 | 10 | -3 | 25 | 104*
N#Cc1nc(Nc2cccc3ccccc23)nc(NC2CCCC2)n1 | . | -6 | . | . | . | 2
O=C(Cc1ccc(OCc2ccccn2)cc1)NO | . | . | . | . | 0 | .
COC(=O)C1=C(C)N(C)C(=O)/C1=C\c1cccs1 | 5 | -7 | 14 | 0 | 0 | 0
CCCN1CNc2c(c(=O)[nH]c(=S)n2CCc2cc(Cl)cc(Cl)c2)C1 | . | . | . | . | -1 | .
CCc1ccc(NC(=S)N2CCCC2)cc1 | 22 | -9 | -11 | -4 | 0 | 0
